Experimental data taken from PubChem BioAssay.
A number with no mark means an inactive call. The rule behind the calls is not given here.

target: Pantothenate synthetase (Mycobacterium tuberculosis (strain ATCC 25618 / H37Rv)) (UniProt P9WIL5); test: Recombinant Mtb pantothenate synthetase (PanC) inhibitors, coupled enzyme, confirmatory (AID 375); settings: coupled enzyme assay; at 10 µM, active compounds read high;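 note: 0% = full reaction with vehicle and 100% = no enzyme background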
Sequence (P9WIL5 whole entry, looked up): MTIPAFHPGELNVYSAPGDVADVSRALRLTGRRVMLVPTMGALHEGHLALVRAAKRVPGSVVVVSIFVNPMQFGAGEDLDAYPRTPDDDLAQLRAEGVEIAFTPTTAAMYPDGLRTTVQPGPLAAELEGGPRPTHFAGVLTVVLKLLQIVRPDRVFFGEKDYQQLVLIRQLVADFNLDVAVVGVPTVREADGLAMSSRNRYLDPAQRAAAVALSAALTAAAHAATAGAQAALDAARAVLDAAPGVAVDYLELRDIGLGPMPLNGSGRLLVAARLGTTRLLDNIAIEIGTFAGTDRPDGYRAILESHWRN

Row | Compound | inhibition
1 | Cc1cccc(Cn2c(SCCN3CCCCC3)nc3c2c(=O)[nH]c(=O)n3C)c1 | 0%
2 | COC(=O)c1c(N)nc(C)n1-c1ccc(OC)cc1 | 0%
3 | CN(C)c1cccc(N=C2C=C(N3CCOCC3)CC(C)(C)C2)c1 | 0%
4 | CC(C)c1ccc(NC(=O)CCNS(=O)(=O)c2cccc3nonc23)cc1 | 0%
5 | C/C(CC(O)(/C=N/O)c1ccccc1)=N\O (stereo not given) | 1%
6 | COc1ccc(CNC(=O)COC(=O)c2n[nH]c3ccccc23)cc1OC | 7%
7 | CCN(CC)CCN1C(=O)C(O)=C(C(=O)c2cccs2)C1c1ccc(C)o1 (stereo not given) | 0%
8 | CCN(Cc1cc2cc(OC)ccc2[nH]c1=O)C(=O)c1ccncc1 | 4%
9 | O=C(N1CCCCCC1)N1CCN(S(=O)(=O)N2CCCCC2)CC1 | 0%
10 | N#Cc1c(N2C(=O)C3C4C=CC(C4)C3C2=O)sc2c1CCC2 (stereo not given) | 0%
11 | CCCn1c(SCC(=O)NC(=O)NCc2ccco2)n[nH]c1=O | 0%
12 | c1ccc(-c2cn3cccnc3n2)cc1 | 0%
13 | c1cn(C23CC4CC(CC(C4)C2)C3)cn1 | 0%
14 | Cc1nnc(SCC(=O)Nc2nccs2)s1 | 0%
15 | COc1ccc(Cl)cc1NC(=O)COc1cccc(-n2cnnn2)c1 | 0%
16 | CCCn1cnc2c(c1=O)c1nc3ccccc3nc1n2Cc1ccccc1OC | 0%
17 | CCCCc1c(O)nc(N2CCN(Cc3ccccc3)CC2)[nH]c1=O | 7%
18 | CCOC(=O)Cn1nnc(-c2ccc(SC)cc2)n1 | 0%
19 | COc1ccc(Cn2c(N)c(C#N)c3nc4ccccc4nc32)cc1OC | 1%
20 | C=CCn1c(SCC(=O)c2cc(C)n(C(C)COC)c2C)nc2sc(C)c(C)c2c1=O (stereo not given) | 4%

Row | Compound | inhibition
21 | CC(=O)c1cc2c(cc1NC(=O)CN1CCN(C(=O)c3ccco3)CC1)OCO2 | 4%
22 | Cn1c2c(c(=O)n(C)c1=O)C(NC(=O)C(C)(C)C)(C(F)(F)F)C(=O)N2 (stereo not given) | 0%
23 | N#Cc1cc2c(nc1SCC(=O)N1CCCCC1)CCCC2 | 0%
24 | CCOC(=O)c1ccc(NC(=O)Cn2cc3c(n2)CCC(C)C3)cc1 (stereo not given) | 8%
25 | Cc1c(C(=O)OCC(C)C)[nH]c2c1C(=O)CC(c1ccco1)C2 (stereo not given) | 1%
26 | CC(=O)OC1c2ccccc2C(=O)N1c1ccccc1C (stereo not given) | 1%
27 | Clc1ccc(C2Nc3ccccc3-n3cccc32)cc1 (stereo not given) | 0%
28 | Cc1ccc(C)c(N2CCN(Cc3nnnn3C3CCCCC3)CC2)c1 | 1%
29 | O=C(c1nc2n(n1)C(c1ccc(Cl)cc1)C=C(c1ccccc1)N2)N1CCOCC1 (stereo not given) | 0%
30 | Cc1cc(S(=O)(=O)N2CCN(c3ncccn3)CC2)ccc1-n1cnnn1 | 1%
31 | COc1ccc(-c2nnc(SCC(=O)N3CCOCC3)o2)cc1OC | 0%
32 | O=C(CN1CCC(NC(=O)c2ccc(F)cc2)CC1)NCc1ccccc1F | 5%
33 | CC(CCc1ccccc1)NC(=O)c1ccc(Br)o1 (stereo not given) | 0%
34 | Cc1nnc(SCC2=C(C(=O)O)N3C(=O)[C@@H](NC(=O)Cn4cnnn4)[C@H]3SC2)s1 | 0%
35 | O=C1C2ON(c3ccccc3)C(c3cccnc3)C2C(=O)N1c1ccccc1 (stereo not given) | 4%
36 | Fc1ccccc1Cn1nnc2c(-n3ccnc3)ncnc21 | 0%
37 | Cc1oc2c(CN3CCOCC3)c(O)ccc2c(=O)c1-c1ccc(Br)cc1 | 0%
38 | CC(NC(=O)c1cn(C)c2ccc(S(=O)(=O)N3CCCC3)cc2c1=O)c1ccc2c(c1)OCCO2 (stereo not given) | 0%
39 | Cn1c(=O)c2c(ncn2CC(O)CNc2ccc(Cl)cc2)n(C)c1=O (stereo not given) | 0%
40 | CCCc1cc(C(=O)Nc2ccc(C(C)=O)cc2)no1 | 0%
